# Pf growth 96h: P. falciparum growth inhibition at 96 hours | P. falciparum luciferase reporter growth, 96 h | Potency, µM (top dose mostly 28.7 µM), for the others: at the highest dose activity change, negative = inhibition, actives largely listed as inhibitors | actives 6.9% (n = 320,000); further: potency means the concentration at half of the fitted maximal effect
#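 Delayed-death screen, second-generation endpoint: infected erythrocytes, 2% hematocrit, 0.05% parasitemia final; 96 hours at 37 C, 5% CO2; luciferase detection reagent; luminescence decrease equals reduced growth.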
# HCMV antiviral: human cytomegalovirus inhibition; AID 1259415; activity change, negative = inhibition, % at 57.5 µM; actives 4.5% (n = 410,000); HFF cells, HCMV-luciferase reporter, 72 h; active compounds read low; in the data active means activity change below about -60%; inconclusive means no clear call, values can overlap the other calls; inactive means above about -39%
#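 Steps: HFFs plated, 16 h 37C; compounds added; HCMV-luciferase added to MOI 1 PFU/cell; 72 h 37C; OneGlo reagent, 5 min room temperature; luminescence read, normalized to controls.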
# Pf growth 48h: P. falciparum growth inhibition at 48 hours (one generation); Potency, µM (titrated, usually from 28.7 µM), inactives show top-dose activity change, negative = inhibition, actives largely listed as inhibitors; actives 5.9% (n = 310,000); AID 504832; P. falciparum luciferase growth in erythrocytes, 48 h; further: potency means the concentration at half of the fitted maximal effect
#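 Here the parasites carry a stable luciferase gene and grow inside erythrocytes in Albumax-based RPMI medium with compound for one erythrocytic cycle. Activity is scored as loss of luminescent signal.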
# HCV inhibitor: HCV inhibition | Potency, µM (highest dose often 41.8 µM), inactives show at the highest dose activity change, negative = inhibition, hits mostly inhibitors | Huh7.5.1 HCVcc-Cre infection, luciferase reporter, 44 h | actives 3.4% (n = 340,000) | AID 651820; further: potency means the concentration at half of the fitted maximal effect
#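 Reporter virus HCVcc-Cre (~0.5 moi) infects cells exposed to compound; seeding density 1,000 cells/well with 4 h settling beforehand. Luminescence, 15 sec read, taken 44 h post-infection following a 15 min RT substrate incubation.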
# * = called active by the depositor; ? = inconclusive; · = no result shown; [ ] = dose if it differs, or a comment. Hits are enriched below; roughly 13% of the tested compounds scored in any of these assays. Unless noted, the call rests on the fitted dose curve; in most records, active means well fitted inhibition curve with a large enough effect; inconclusive means small, poorly fitted or top-dose-only effect, or another doubt; inactive means no such curve, though single readings can be large or run the other way. On the % scale 0 is the no-effect control and ±100 the full control effect.
SMILES,Pf growth 96h,HCMV antiviral,Pf growth 48h,HCV inhibitor
COC(=O)c1cc(-c2ccccc2)sc1NC(=O)CN1C(=O)c2ccccc2C1=O,0%,-64*,5%,?
O=S(=O)(Nc1ccc2nc(C(F)(F)F)[nH]c2c1)c1ccccc1,18%,?,12µM*,?
Cc1ccc(-c2noc(CNC(=O)c3ccccc3)n2)cc1,·,-1,·,·
CC(C)C[C@H]1CNC(=O)C(=O)N1C[C@H]1CCCN1C[C@H](CC(C)C)N1C[C@H](CC(C)C)N(CCc2ccccc2)C(=O)C1=O,·,-13,·,·
NS(=O)(=O)c1ccc(Oc2ccc(S(N)(=O)=O)cc2)cc1,44%,-16,-13%,2%
CC(C)C(=O)N1c2nc(-c3ccco3)nn2C2(CCCCC2)[C@@H]2CCCC[C@@H]21,·,7,·,·
COc1ccc(Cn2ccc3nc(C)c(C(=O)Nc4ccc(OC)cc4)cc3c2=O)cc1,·,-11,·,·
CC(C)(C)C(=O)NC1CC2CCCC(C1)N2C(=O)Nc1ccccc1 (stereo unspecified),?,?,?,21%
Cc1cc(C)c2c(c1)c(C)cc1nnc(SCC(=O)c3ccccc3)n12,·,-19,·,·
Cc1ccc(N/N=C(/Sc2nnnn2-c2ccccc2)C(=O)c2ccccc2)cc1,-11%,-26,-6%,9%
CC(C)c1nc2ccc(C(=O)Nc3ccccc3F)cc2o1,·,-63*,·,·
COc1ccccc1OCC(=O)Nc1cc(C(F)(F)F)ccc1-n1cncn1,?,-30,9.3µM*,-8%
N#Cc1[nH]nc2nc[nH]c(=O)c12,·,7,·,·
COc1ccc(-n2c(C)cc(/C=N/Nc3nnc(C)n3N)c2C)cc1,73%,-23,?,11µM*
CCN(CC)S(=O)(=O)c1ccc2c(c1)c(=O)c(C(=O)N1CCN(c3cc(Cl)ccc3C)CC1)cn2C,·,8,·,·
CCOC(=O)C1(CCOc2ccccc2)CCN(Cc2cc(OC)ccc2OC)CC1,0%,?,?,?
CC(C)CCNC(=O)NC(=O)CSc1nnc(-c2ccccc2Br)o1,-4%,32,·,?
CC1(C)OC(=O)C2=C(C[C@@H](C3CCCC3)O[C@H]2c2ccc(Cl)cc2)O1,·,-29,·,·
COc1cc2c(cc1N/C=C(\C#N)c1nc(-c3ccc(F)cc3)cs1)oc1ccccc12,?,-27,9.3µM*,9%
Cc1cc(-c2ccc(NS(=O)(=O)c3ccccc3)c(C)c2)ccc1NS(=O)(=O)c1ccccc1,·,15,·,8.9µM*
O=C(O)c1cccc(Nc2ncnc3ccccc23)c1,?,-16,45%,2%
COc1ccc(C(=O)Nc2ccc3oc(Cc4ccc(Cl)cc4)nc3c2)cc1OC,·,-23,·,11µM*
CN(C)CCCNC(=O)c1ccc(-c2cc(O)c3ncccc3c2)cc1,6.6µM*,-39,10µM*,·
COC(=O)CN1C(=O)[C@H]2[C@@H](c3ccc(C)o3)N3C(=O)CN(CC4CC4)C(=O)[C@@]3(Cc3ccccc3)[C@H]2C1=O,50%,-93*,33%,-10%
CCn1c2ccccc2c2cc(/C=N/O)ccc21,-29%[5.75 µM],-74*,1%,11µM*
SMILES,Pf growth 96h,HCMV antiviral,Pf growth 48h,HCV inhibitor
Cc1ccc([C@@H]2[C@@H]3C(=O)N(C)C(=O)[C@@H]3[C@]3(C)C(=O)N(Cc4ccccc4)CC(=O)N23)o1,?,·,?,-14%
Cc1ccccc1NC(=O)CSc1nc2ccc(NC(=O)CCc3ccccc3)cc2s1,·,-11,·,·
O=C(NC1CCCCC1)n1c(=O)oc2ccc(Cl)cc21,14%,-32,20%,-1%
CCOC(=O)C1CCCN(CCCc2ccccc2)C1 (stereo unspecified),3.3µM*,-23,-29%,15%
CS(=O)(=O)c1nc(S(=O)(=O)c2ccc(Cl)cc2)c(N2CCCCC2)s1,6%,?,?,-11%
COc1ccc(C2C(C(=O)Nc3ccccc3OC)=C(C)Nc3c(C(=O)Nc4ccccc4)cnn32)c(OC)c1 (stereo unspecified),·,-17,·,·
Cc1ccc(Nc2nc(N)nc(CN3CCN(C(=O)c4ccco4)CC3)n2)cc1Cl,7.4µM*,-4,?,-15%
Cc1nn(-c2ccc(F)cc2)c2nc(N)c(C#N)c(-c3ccc(O)c(O)c3)c12,10µM*,33,10µM*,?
COC(=O)N1C/C=C\C(c2ccc(OC)cc2)N(Cc2ccc(F)cc2)C(=O)C1 (stereo unspecified),?,-7,?,17%
CCOc1ccc(-c2nonc2NC(=O)c2oc3ccc(F)cc3c2C)cc1,·,-11,·,·
CC(C)N(CCCNC(=O)c1ccc(N2CCCC2=O)cc1)Cc1ccccc1,1.3µM*,0,-4%,12%
CCN(CC)S(=O)(=O)c1ccc(C(=O)N2CCN(CCN3C(=O)c4cccc5cccc(c45)C3=O)CC2)cc1,2.9µM*,·,?,·
C/C(=N\N1C(=O)c2ccccc2NC1c1ccccc1)c1ccccc1O (stereo unspecified),45%,-92*,-50%,?
CCOC(=O)C1(CC2CC2)CCN(Cc2ccc3cccc(F)c3n2)CC1,-17%,44,?,?
CCC(C)(C)NC(=O)C(c1ccco1)N(C(=O)Cn1nnc2ccccc21)c1ccc2c(c1)OCO2 (stereo unspecified),7.4µM*,-19,?,1%
CCOC(=O)c1c(C)sc(-c2c(-c3ccc(OC)c(F)c3)[nH]c3c2c(=O)[nH]c(=O)n3C)c1O,·,2,·,·
COc1ccc(-n2cc(C(=O)NC(C)c3ccccc3)c3ccccc3c2=O)cc1 (stereo unspecified),·,18,·,·
CN(C)S(=O)(=O)c1ccc(N2CCCC2)c(C(=O)Nc2ccccc2Br)c1,15µM*,-16,13µM*,?
CC(/C=N/NC(=O)Cn1cnc2ccccc21)=C\c1ccccc1,0%,-70*,-18%,-5%
COc1ccc(S(=O)(=O)NCCSc2nnnn2-c2ccccc2)cc1OC,·,2,·,·
